{"source": "paper PMC5540273", "about": "(PLoS ONE, 2017);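 further: KINOMEscan kinase panel screen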", "data": [{"test_system": "RIPK2", "details": "concentration: 1 μM,replicates: in singlicate; n = 1", "units": {"%Inh": "%"}, "values": [{"smiles": "O=C(Nc1ccccc1)c1cccc(Oc2ccc3nccn3n2)c1", "%Inh": 0}, {"smiles": "Cc1ccc(CC(=O)N2CCc3cc(-c4cn(C)c5ncnc(N)c45)ccc32)cc1", "note": "[GSK2634758]", "%Inh": 76}, {"smiles": "COC(=O)c1cccc(NC(=O)NC2CCN(c3ccnc(NCc4ccc(F)cc4)n3)CC2)c1", "note": "[GSK1379860]", "%Inh": 0}, {"smiles": "Cc1n[nH]c2cc(Nc3ccnc(Nc4cccc(CN5CCOCC5)c4)n3)ccc12", "note": "[GW682569]", "%Inh": 79}, {"smiles": "CCN1CCN(CCCC(=O)Nc2n[nH]c3nc(-c4ccc(O)cc4)c(Br)cc23)CC1", "note": "[SB-731579]", "%Inh": 0}, {"smiles": "COc1ccc(Nc2nccc(N3CCC(NC(=O)c4cccc(C#N)c4)C3)n2)cc1", "note": "(centres unmarked) [GSK1379730]", "%Inh": 0}, {"smiles": "C[C@@H](Oc1cc(-n2cnc3cc(-c4ccncc4)ccc32)sc1C(N)=O)c1ccccc1Cl", "note": "[GSK479719]", "%Inh": 17}, {"smiles": "Cc1nnc(-c2ccc3occ(-c4ccc(S(C)=O)cc4)c3n2)o1", "note": "(centres unmarked)", "%Inh": 0}, {"smiles": "Cn1cc(-c2cccc3c(N)c(C(N)=O)nnc23)cn1", "%Inh": 3}, {"smiles": "Cl.Nc1n[nH]c2cc(-c3ccccn3)ccc12", "note": "[GSK2189892]", "%Inh": 0}, {"smiles": "COc1cccc(CNC(=O)NC2CCN(c3ccnc(Nc4cc(OC)c(OC)c(OC)c4)n3)C2)c1", "note": "(centres unmarked) [GSK1379765]", "%Inh": 0}, {"smiles": "Cc1ccc(C(=O)Nc2ccc(Oc3ccc4nc(NC(=O)C5CC5)cn4c3)c(F)c2)c(=O)n1-c1ccccc1", "%Inh": 12}, {"smiles": "Cc1cccc2c(-c3ccncc3)c(-c3ccc(F)cc3)nn12.Cl", "note": "[GW461487]", "%Inh": 48}, {"smiles": "C[C@@H](Oc1cc(-n2cnc3ccc(-c4ccncc4)cc32)sc1C(N)=O)c1ccccc1Cl", "note": "[GSK483724]", "%Inh": 26}, {"smiles": "CNC(=O)c1ccccc1Nc1nc(Nc2cccc(CS(C)(=O)=O)c2)ncc1C.O=CO", "note": "[GSK1520489]", "%Inh": 30}, {"smiles": "COc1cc2c(Nc3ccc(NC(=O)c4ccccc4)cc3)ncnc2cc1OCCCN1CCOCC1", "note": "[GSK301329]", "%Inh": 55}, {"smiles": "O=C(Nc1ccc(Oc2ccc3nc(NC(=O)C4CC4)cn3n2)c(F)c1)c1cccn(-c2ccccc2)c1=O", "%Inh": 4}, {"smiles": "COc1cc(Nc2nccc(N3CCC(NC(=O)c4cccc(C#N)c4)C3)n2)cc(OC)c1OC", "note": "(centres unmarked) [GSK1379751]", "%Inh": 25}, {"smiles": "CC(C)S(=O)(=O)N1CCN(Cc2ccc3c(c2)nc(NC(=O)c2ccsc2)n3C[C@H](O)c2ccccc2)CC1", "note": "[GW635815]", "%Inh": 4}, {"smiles": "Cn1ccc2ncnc(Oc3ccc(NC(=O)Nc4cccc(C(F)(F)F)c4)c(F)c3)c21", "%Inh": 52}, {"smiles": "Cc1ccc2c(-c3ccnc(Nc4ccc(C(F)(F)F)cc4)n3)cnn2n1", "note": "[GW819776]", "%Inh": 17}, {"smiles": "C[C@@H]1CNc2c(sc3ccc4nc(-c5ccncc5)ccc4c23)C(=O)N1", "%Inh": 0}, {"smiles": "Cn1ccc2ncnc(Oc3ccc(NC(=O)Nc4cccc(C(F)(F)F)c4)c(Cl)c3)c21", "%Inh": 43}, {"smiles": "COc1cccc(OC)c1C(=O)Nc1cccc(-c2nn3ccccc3c2-c2ccnc(Nc3cccc(F)c3)n2)c1", "note": "[GSK361065]", "%Inh": 38}, {"smiles": "CN1CCN(CCCNc2nccc(-c3c(-c4ccc(F)cc4)nn4cc(C(N)=O)ccc34)n2)CC1", "note": "[GW622475]", "%Inh": 85}, {"smiles": "CCCC(=O)Nc1n[nH]c2ncccc12", "note": "[SB-601436]", "%Inh": 0}, {"smiles": "Cn1ccc2ncnc(Oc3ccc(NC(=O)Nc4cc(C(C)(C)C)on4)c(Cl)c3)c21", "%Inh": 83}, {"smiles": "Cl.c1ccc(Oc2ccc(Nc3ccnc4cc(-c5ccc(CN6CCNCC6)o5)ccc34)cc2)nc1", "note": "[GW567142]", "%Inh": 95.5}, {"smiles": "CC(=O)Nc1ccc(-c2cc3ncnc(SCC(=O)O)c3s2)cc1", "%Inh": 0}, {"smiles": "Cc1ccc(Nc2ccnc(Nc3ccc4c(c3)CS(=O)(=O)C4)n2)cc1O.Cl", "note": "[GW579362]", "%Inh": 93.6}, {"smiles": "COc1cccc(C2=C(Nc3cccc(Cl)c3)C(=O)NC2=O)c1", "note": "[SB-341556]", "%Inh": 0}, {"smiles": "OCCn1cc(-c2cnc3nnn(Cc4ccc5ncccc5c4)c3n2)cn1", "%Inh": 0}, {"smiles": "Cn1ccc2ncnc(Oc3ccc(NC(=O)Nc4cncc(C(F)(F)F)c4)c(Cl)c3)c21", "%Inh": 9}, {"smiles": "CN(c1cccc(CNc2nc(Nc3ccc4c(c3)CC(=O)N4)ncc2C(F)(F)F)c1)S(C)(=O)=O", "%Inh": 0}, {"smiles": "Cl.Cl.NC[C@H](CC1CCCCC1)NC(=O)c1ccc(-c2ccnc3[nH]ccc23)s1", "note": "[GSK1581428]", "%Inh": 0}, {"smiles": "N#Cc1cccc(C(=O)NC2CCN(c3ccnc(Nc4ccc(F)cc4)n3)C2)c1", "note": "(centres unmarked) [GSK1379708]", "%Inh": 0}, {"smiles": "c1ccc(Oc2ccc(Nc3ccnc4ccc(-c5ccccn5)cc34)cc2)cc1", "note": "[GW407034]", "%Inh": 95.7}]}, {"test_system": "RIPK4", "details": "concentration: 1 μM,replicates: in singlicate; n = 1", "units": {"%Inh": "%"}, "values": [{"smiles": "O=C(Nc1ccccc1)c1cccc(Oc2ccc3nccn3n2)c1", "%Inh": 26}, {"smiles": "Cc1ccc(CC(=O)N2CCc3cc(-c4cn(C)c5ncnc(N)c45)ccc32)cc1", "note": "[GSK2634758]", "%Inh": 0}, {"smiles": "COC(=O)c1cccc(NC(=O)NC2CCN(c3ccnc(NCc4ccc(F)cc4)n3)CC2)c1", "note": "[GSK1379860]", "%Inh": 5}, {"smiles": "Cc1n[nH]c2cc(Nc3ccnc(Nc4cccc(CN5CCOCC5)c4)n3)ccc12", "note": "[GW682569]", "%Inh": 62}, {"smiles": "CCN1CCN(CCCC(=O)Nc2n[nH]c3nc(-c4ccc(O)cc4)c(Br)cc23)CC1", "note": "[SB-731579]", "%Inh": 27}, {"smiles": "COc1ccc(Nc2nccc(N3CCC(NC(=O)c4cccc(C#N)c4)C3)n2)cc1", "note": "(centres unmarked) [GSK1379730]", "%Inh": 0}, {"smiles": "C[C@@H](Oc1cc(-n2cnc3cc(-c4ccncc4)ccc32)sc1C(N)=O)c1ccccc1Cl", "note": "[GSK479719]", "%Inh": 8}, {"smiles": "Cc1nnc(-c2ccc3occ(-c4ccc(S(C)=O)cc4)c3n2)o1", "note": "(centres unmarked)", "%Inh": 0}, {"smiles": "Cn1cc(-c2cccc3c(N)c(C(N)=O)nnc23)cn1", "%Inh": 37}, {"smiles": "Cl.Nc1n[nH]c2cc(-c3ccccn3)ccc12", "note": "[GSK2189892]", "%Inh": 4}, {"smiles": "COc1cccc(CNC(=O)NC2CCN(c3ccnc(Nc4cc(OC)c(OC)c(OC)c4)n3)C2)c1", "note": "(centres unmarked) [GSK1379765]", "%Inh": 40}, {"smiles": "Cc1ccc(C(=O)Nc2ccc(Oc3ccc4nc(NC(=O)C5CC5)cn4c3)c(F)c2)c(=O)n1-c1ccccc1", "%Inh": 0}, {"smiles": "Cc1cccc2c(-c3ccncc3)c(-c3ccc(F)cc3)nn12.Cl", "note": "[GW461487]", "%Inh": 0}, {"smiles": "C[C@@H](Oc1cc(-n2cnc3ccc(-c4ccncc4)cc32)sc1C(N)=O)c1ccccc1Cl", "note": "[GSK483724]", "%Inh": 0}, {"smiles": "CNC(=O)c1ccccc1Nc1nc(Nc2cccc(CS(C)(=O)=O)c2)ncc1C.O=CO", "note": "[GSK1520489]", "%Inh": 98}, {"smiles": "COc1cc2c(Nc3ccc(NC(=O)c4ccccc4)cc3)ncnc2cc1OCCCN1CCOCC1", "note": "[GSK301329]", "%Inh": 0}, {"smiles": "O=C(Nc1ccc(Oc2ccc3nc(NC(=O)C4CC4)cn3n2)c(F)c1)c1cccn(-c2ccccc2)c1=O", "%Inh": 0}, {"smiles": "COc1cc(Nc2nccc(N3CCC(NC(=O)c4cccc(C#N)c4)C3)n2)cc(OC)c1OC", "note": "(centres unmarked) [GSK1379751]", "%Inh": 32}, {"smiles": "CC(C)S(=O)(=O)N1CCN(Cc2ccc3c(c2)nc(NC(=O)c2ccsc2)n3C[C@H](O)c2ccccc2)CC1", "note": "[GW635815]", "%Inh": 7}, {"smiles": "Cn1ccc2ncnc(Oc3ccc(NC(=O)Nc4cccc(C(F)(F)F)c4)c(F)c3)c21", "%Inh": 0}, {"smiles": "Cc1ccc2c(-c3ccnc(Nc4ccc(C(F)(F)F)cc4)n3)cnn2n1", "note": "[GW819776]", "%Inh": 10}, {"smiles": "C[C@@H]1CNc2c(sc3ccc4nc(-c5ccncc5)ccc4c23)C(=O)N1", "%Inh": 0}, {"smiles": "Cn1ccc2ncnc(Oc3ccc(NC(=O)Nc4cccc(C(F)(F)F)c4)c(Cl)c3)c21", "%Inh": 0}, {"smiles": "COc1cccc(OC)c1C(=O)Nc1cccc(-c2nn3ccccc3c2-c2ccnc(Nc3cccc(F)c3)n2)c1", "note": "[GSK361065]", "%Inh": 9}, {"smiles": "CN1CCN(CCCNc2nccc(-c3c(-c4ccc(F)cc4)nn4cc(C(N)=O)ccc34)n2)CC1", "note": "[GW622475]", "%Inh": 28}, {"smiles": "CCCC(=O)Nc1n[nH]c2ncccc12", "note": "[SB-601436]", "%Inh": 0}, {"smiles": "Cn1ccc2ncnc(Oc3ccc(NC(=O)Nc4cc(C(C)(C)C)on4)c(Cl)c3)c21", "%Inh": 12}, {"smiles": "Cl.c1ccc(Oc2ccc(Nc3ccnc4cc(-c5ccc(CN6CCNCC6)o5)ccc34)cc2)nc1", "note": "[GW567142]", "%Inh": 0}, {"smiles": "CC(=O)Nc1ccc(-c2cc3ncnc(SCC(=O)O)c3s2)cc1", "%Inh": 2}, {"smiles": "Cc1ccc(Nc2ccnc(Nc3ccc4c(c3)CS(=O)(=O)C4)n2)cc1O.Cl", "note": "[GW579362]", "%Inh": 98.6}, {"smiles": "COc1cccc(C2=C(Nc3cccc(Cl)c3)C(=O)NC2=O)c1", "note": "[SB-341556]", "%Inh": 4}, {"smiles": "OCCn1cc(-c2cnc3nnn(Cc4ccc5ncccc5c4)c3n2)cn1", "%Inh": 0}, {"smiles": "Cn1ccc2ncnc(Oc3ccc(NC(=O)Nc4cncc(C(F)(F)F)c4)c(Cl)c3)c21", "%Inh": 0}, {"smiles": "CN(c1cccc(CNc2nc(Nc3ccc4c(c3)CC(=O)N4)ncc2C(F)(F)F)c1)S(C)(=O)=O", "%Inh": 0}, {"smiles": "Cl.Cl.NC[C@H](CC1CCCCC1)NC(=O)c1ccc(-c2ccnc3[nH]ccc23)s1", "note": "[GSK1581428]", "%Inh": 0}, {"smiles": "N#Cc1cccc(C(=O)NC2CCN(c3ccnc(Nc4ccc(F)cc4)n3)C2)c1", "note": "(centres unmarked) [GSK1379708]", "%Inh": 6}, {"smiles": "c1ccc(Oc2ccc(Nc3ccnc4ccc(-c5ccccn5)cc34)cc2)cc1", "note": "[GW407034]", "%Inh": 16}]}]}
